The results in this text go back to PubChem BioAssay AID1779 (Sanford-Burnham Center for Chemical Genomics, 2009).

Structures are written as SMILES. The whole screen tested about 290,000 compounds, of which about 160 (0.055%) were called active. The list comes from a sample in which actives are over-represented; it also holds similar structures and randomly drawn compounds. Values without a mark were called inactive. Cut-off read from the data, not from the text of the source: active = inhibition above about 50%; inactive = the rest.

The target in the test is Tyrosine-protein phosphatase non-receptor type 22 (Homo sapiens) (UniProt Q9Y2R2). Kind of test: PTPN22 lymphoid phosphatase activity blockers – biochemical, fluorescence intensity, uHTS (AID 1779).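 Note: plate controls were vehicle with enzyme for no effect and no enzyme for full effect.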 Conditions: recombinant LYP phosphatase, at 11.5 µM, active compounds read high.
Chain of Tyrosine-protein phosphatase non-receptor type 22 (Homo sapiens) (Q9Y2R2 whole entry, looked up): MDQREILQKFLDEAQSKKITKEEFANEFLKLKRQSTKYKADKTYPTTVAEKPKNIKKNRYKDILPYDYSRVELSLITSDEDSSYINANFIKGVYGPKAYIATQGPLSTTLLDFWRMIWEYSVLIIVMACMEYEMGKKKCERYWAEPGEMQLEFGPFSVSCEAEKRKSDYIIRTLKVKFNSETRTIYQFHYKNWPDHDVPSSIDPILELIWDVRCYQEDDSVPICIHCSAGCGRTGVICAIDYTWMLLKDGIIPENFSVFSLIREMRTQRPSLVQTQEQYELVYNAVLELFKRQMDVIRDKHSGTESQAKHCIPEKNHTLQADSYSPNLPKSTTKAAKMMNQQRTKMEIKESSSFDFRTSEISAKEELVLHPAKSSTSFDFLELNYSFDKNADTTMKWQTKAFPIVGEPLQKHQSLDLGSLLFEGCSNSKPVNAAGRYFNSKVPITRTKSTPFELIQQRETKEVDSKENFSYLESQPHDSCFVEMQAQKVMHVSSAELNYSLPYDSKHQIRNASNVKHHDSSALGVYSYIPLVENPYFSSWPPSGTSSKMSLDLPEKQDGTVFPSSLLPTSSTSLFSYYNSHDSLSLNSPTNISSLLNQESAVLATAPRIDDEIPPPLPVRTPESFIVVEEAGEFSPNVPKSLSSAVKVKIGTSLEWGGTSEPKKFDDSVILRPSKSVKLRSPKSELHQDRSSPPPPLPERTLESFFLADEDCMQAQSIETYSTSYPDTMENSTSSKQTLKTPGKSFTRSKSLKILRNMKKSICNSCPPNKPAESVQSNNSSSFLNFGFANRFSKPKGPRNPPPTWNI
For orientation: inhibition means the change of the read-out against control, counted positive when it falls. For `O=C(Nc1ccc2nc(-c3ccco3)c(-c3ccco3)nc2c1)N1CCCCCC1`, the inhibition was 17.4%. The figure for `CC12CCC(=O)N1c1ccccc1C(=O)N2c1ccccc1` (centres undefined) is 66.6% (active). The figure for `Cc1cc2c(N=O)c(NO)ccc2[nH]1` is -4.6%.

In the case of `CCN(CCO)Cc1csc2ccc(Cl)cc12`, the inhibition was -3.3%. For `COc1cccc(N(C(=O)c2snc(C(N)=O)c2N)C(C(=O)NCC2CCCO2)c2cccs2)c1` (centres undefined), the inhibition is -2%. As to `Cc1ccc(OCc2cc(C(=O)NC3CCOC3)no2)cc1C` (centres undefined), the inhibition is -2.1%.

Turning to `C=CCN(CC=C)C(=S)NC(=O)/C=C/c1ccccc1`, the inhibition was 2.6%. Then `Cn1cccc1Cc1nnc(SCC(=O)Nc2ccccc2F)n1-c1ccc(F)cc1`, with 8.3%; and `COC(=O)C1CCN(CCCOc2ccc(CN3CCN(c4ccc([N+](=O)[O-])cc4)CC3)cc2)CC1`, with -8%. Take `O=C(NCc1ccco1)c1ccc2ccccc2n1`: the inhibition was 56.3% (active). Turning to `COCCNC(=O)c1c(CSc2ccccc2)noc1C(=O)NCc1ccccc1`, the inhibition was -2.5%. Regarding `COc1ccc(C2CC(=O)OC3=C2C(=O)CC(C)(C)C3)c(OC)c1` (centres undefined), the inhibition is -2.3%.

Turning to `CCOC(=O)c1ccc(NC(=S)NC(=O)COc2ccccc2)cc1`, the inhibition is 69.2% (active). As for `CCc1nc2cc(Cl)c(Cl)cc2[nH]1`, the inhibition was -3%. The figure for `C=CCOc1ccc2cccc(/C=N/NC(=O)c3cc4cc([N+](=O)[O-])ccc4s3)c2c1` is -4.5%; for `CC(=O)Nc1ccc(NC(=O)c2c(-c3ccccc3Cl)noc2C)c(C)c1` it is -11.5%. `Cc1c(C(=O)NNC(=S)NCc2ccc(Cl)cc2)oc2ccccc12`: the inhibition is -1.3%.

Turning to `N/C(=N\N=C\c1ccco1)SC1CC(=O)N(c2ccccc2)C1=O` (centres undefined), the inhibition is -2.9%.

With `Cc1ccc2sc(NNC(=O)c3cc(=O)c4ccccc4o3)nc2c1C`, the inhibition is 1.8%.

For `CS(=O)(=O)N1CCc2ccc(NC(=O)C3CCCO3)cc2C1` (centres undefined), the inhibition was 73.9% (active). Take `N#C/C(=C\c1ccc(OCc2ccccc2)cc1)C(=O)Nc1ccc(C(=O)O)cc1`: the inhibition was 3%. For the compound `Cc1cc([N+](=O)[O-])ccc1N1C(=O)c2ccc(C(=O)Nc3ccccc3C(=O)O)cc2C1=O`, the inhibition is -5.4%. In the case of `CC(C)C(OC(=O)c1cc2occc2n1C)C(=O)NCc1ccc2c(c1)OCO2` (centres undefined), the inhibition is 3.8%. With `N#C/C(=C\c1ccccc1O)C(=O)Nc1cccnc1`, the inhibition is -9%. The figure for `NS(=O)(=O)c1cc(C(=O)OCC(=O)N2CCOCC2)ccc1Cl` is -4%; for `O=C(CNC(=O)c1ccc(F)cc1)NCc1ccc(Cl)cc1` it is -3%; for `Nc1ccc2nc3c(=O)[nH]c(=S)[nH]c3nc2c1` it is 58.3% (active). For `CC(=O)c1ccc2noc(-c3cccc(C)c3)c2c1`, the inhibition was 8.5%. In the case of `COc1cc(/C=C(\C#N)C(=O)Nc2cccc(C(=O)O)c2)ccc1OCc1ccc(Cl)cc1`, the inhibition was 15%. Turning to `Cc1cc2nc(Cl)c(Cl)nc2cc1C`, the inhibition is -2.6%. Then `O=C(Nc1c(F)cccc1F)c1ccc2c(c1)CCN2S(=O)(=O)c1ccccc1`, with -8.4%; and `NC(=O)Nc1ccccc1C(=O)NCCc1ccccc1`, with 65% (active); and `Cc1cc(=O)n2c(n1)NC(Nc1cccc(C)c1C)=NC2c1ccc(F)cc1` (centres undefined), with -3.8%.

Regarding `OCCOCCn1c(-c2ccccc2)nc(=S)c2c1CCCC2`, the inhibition is -2.3%. In the case of `O=C(NCc1ccccc1)C(c1ccccc1F)N(CC1CCCO1)C(=O)c1ccccn1` (centres undefined), the inhibition is -7.1%. Regarding `Cc1occc1C(=O)NNS(=O)(=O)c1ccc([N+](=O)[O-])cc1`, the inhibition is -10.5%. Take `Cc1c([N+](=O)[O-])cc(C(=O)NCc2ccc(F)cc2)cc1[N+](=O)[O-]`: the inhibition is -4.5%. For the compound `CCCN1C(=O)C2(C(C(=O)c3ccc(C)o3)=C(O)C(=O)N2CCCOC)c2ccccc21` (centres undefined), the inhibition was 3.3%. `CCOc1ccc(C2C(C#N)=C(N)Oc3cc(C)n(CCN4CCOCC4)c(=O)c32)cc1OCC` (centres undefined): the inhibition was 61.4% (active). The figure for `CN1CCN(S(=O)(=O)c2ccc3ccccc3c2)CC1` is -4.3%. With `Cc1cccc(N2CCN(C(=O)Cn3c(=O)[nH]c4ccsc4c3=O)CC2C)c1` (centres undefined), the inhibition is -8.5%. The figure for `CCOC(=O)C1=NN(C(=O)c2cccc(Br)c2)C(O)(C(C)(C)C)C1` (centres undefined) is -3.2%; for `CC(=O)N1CCc2c(sc3c2c(=O)n(-c2ccccc2)c(=O)n3CC(=O)NCC2CCCO2)C1` (centres undefined) it is -11%.

As for `Cc1ccc(C(=O)O)cc1NC(=O)c1ccc2c(c1)C(=O)N(c1ccc([N+](=O)[O-])cc1)C2=O`, the inhibition is 50.3% (active). Then `CCC(C)(C(=O)NC1CCCC1)N(C(=O)c1cnccn1)c1c(C)n(C)n(-c2ccccc2)c1=O` (centres undefined), with 1.7%. As to `CCN(CC)CCCNC(=O)Cn1ncn2cccc2c1=O`, the inhibition is -3.9%. Then `CC(=O)NS(=O)(=O)c1ccc(NC(=O)C2C3C=CC(C3)C2C(=O)O)cc1` (centres undefined), with 59.6% (active); and `CC(=O)c1ccc(N2C(=O)[C@@H]3C(CCC(N)=O)NC4(C(=O)Nc5c4ccc(Cl)c5C)[C@@H]3C2=O)cc1` (some centres undefined), with -3.9%. The figure for `O=C(Nc1ccccc1C(=O)NCc1ccccc1)c1ccccc1Br` is -1.2%; for `CCCNS(=O)(=O)c1ccc(NC(=O)c2cccnc2)cc1` it is -7.3%; for `CC(=O)NCCc1cc2ccc(C)c(C)c2[nH]c1=O` it is 0.4%. The figure for `CCOC(=O)c1c(-c2ccc(C)cc2)csc1NC(=O)c1cccc(N2C(=O)CCC2=O)c1` is 1%.

As to `Cc1ccc(C(C(=O)NC2CCCC2)N2CCc3ccccc32)cc1` (centres undefined), the inhibition was 0.4%.

Turning to `CCNS(=O)(=O)c1cc(S(C)(=O)=O)ccc1Cl`, the inhibition was 85.1% (active). Then `CCOc1ccc(NC(=O)CN(c2ccc(C)cc2)S(=O)(=O)c2c(C)nn(C)c2C)cc1`, with -8.4%. Then `O=C(CN1C(=O)c2ccccc2C1=O)N1CCN=C1c1ccccc1`, with -8.9%. The figure for `CC(=O)N1c2c(cc(Br)cc2S(=O)(=O)N2CCOCC2)CC1C` (centres undefined) is 51.5% (active); for `CC(OC(=O)c1ccc(NS(=O)(=O)c2ccc3[nH]c(=O)[nH]c3c2)cc1)C(N)=O` (centres undefined) it is -4.3%. As for `O=C(c1cc2cc(Cl)ccc2[nH]1)N1CCN(C(=O)c2ccco2)CC1`, the inhibition was -9.3%. Then `Cc1ccc(CN(CC(=O)NC(C)(C)C)C(=O)CNC(=O)c2cccs2)cc1`, with -5.3%. The figure for `Cc1ccc(/C(O)=C2/C(=O)C(=O)N(CCN3CCOCC3)C2c2cccnc2)cc1` (centres undefined) is -3.8%.

As for `CC1=NN(C(=O)Cn2ccc([N+](=O)[O-])n2)C(O)(C(F)(F)F)C1` (centres undefined), the inhibition is -3.6%. In the case of `CCn1cc(C(=O)NCCCN(CC(C)C)CC(C)C)c(=O)c2cc(S(=O)(=O)N(C)C3CCCCC3)ccc21`, the inhibition was -0.6%. For `CCOC(=O)COc1c(/C=N\O)cc(Cl)cc1OC`, the inhibition was -4.2%. The figure for `COc1ccc(NC(=S)N(CCN(C)C)C(C)c2ccncc2)cc1Cl` (centres undefined) is -7.3%; for `Cc1ccc(S(=O)(=O)c2nc(-c3ccccc3)oc2NCCN2CCOCC2)cc1` it is 67.9% (active); for `COc1cc(SC#N)ccc1N=Cc1c(C)[nH]n(-c2ccc(C)c(C)c2)c1=O` it is -5.7%. In the case of `CCOC(=O)c1sc2nc3c(SCCC#N)cc(C(=O)c4cc(F)ccc4O)cn3c(=O)c2c1C`, the inhibition was 1.4%. Consider `COc1cccc(N(C(=O)Cn2nnc(-c3ccc(Cl)cc3)n2)C(C(=O)NCC2CCCO2)c2ccc(C)cc2)c1` (centres undefined), for which the inhibition is -1.9%.

On to `COc1ccccc1NC(=O)CSc1nnc(Cc2cccn2C)n1-c1ccc(F)cc1`, for which the inhibition is 1.1%. Then `CCOC(=O)C1CCN(C(=O)Nc2ccc3nc(-c4ccco4)c(-c4ccco4)nc3c2)CC1`, with 53.4% (active); and `COc1ccc(OC(C)C(=O)N2CCOCC2)cc1` (centres undefined), with -9.8%.

Take `COc1ccc(COC(=O)Nc2cn(C)nc2C(F)(F)F)cc1`: the inhibition is 1.1%. `COc1cc(/C=N/NC(=O)c2ccc(O)cc2)ccc1OCC(=O)Nc1cccc([N+](=O)[O-])c1`: the inhibition is -5.1%. Turning to `Cc1cc(C)nc(NC(=O)c2cc(-c3ccc(C)s3)nc3ccccc23)c1`, the inhibition is 79.7% (active). Take `O=C(CSc1ccc2c(c1)OCCO2)Nc1ccc(Cl)cn1`: the inhibition was -8.6%.

`COc1cc(CC(NC(C)=O)C(=O)NC2CCN(c3nc(C)cc(C)c3C#N)CC2)cc(OC)c1` (centres undefined): the inhibition is -2.6%. Then `COc1ccc(C2SCC(=O)N2CCCN(C)C)cc1` (centres undefined), with 50.7% (active); and `Cc1cccc(NC(=O)c2ccc(OC3CSC3)cc2)c1`, with -5%. For the compound `CC1=NN(c2ccccc2)C(=O)/C1=C\C=C1\N(C)c2ccccc2C1(C)C`, the inhibition is 6.4%. Then `COc1cccc(CNC(=O)c2csc3c2CCCC3)c1`, with -8.1%; and `COc1cc(/C=C2\SC(=O)N(Cc3ccc(F)cc3)C2=O)cc([N+](=O)[O-])c1O`, with 0.7%; and `Cc1nn(C)c(C(=O)N/N=C/c2cccnc2)c1Cl`, with -2.8%. Turning to `O=C(N/N=C/c1ccccn1)c1ccc(Cl)cc1`, the inhibition was -5.3%. As for `CO/C([O-])=N/c1c[n+](-c2ccc(Cl)cc2)no1`, the inhibition is -3.1%. Then `COc1cc(=O)n(C)c2ccccc12`, with -3.8%; and `CCCCOc1ccc(CN2CCSCC2)cc1`, with -4.9%; and `Cc1ccc(CNS(=O)(=O)c2ccc(C(C)(C)C)cc2)n1C`, with -5.6%. Consider `CCOC(=O)N1CCN(C(=O)C(CC)n2nc(C)c3sc4ccccc4c3c2=O)CC1` (centres undefined), for which the inhibition was 4.4%. On to `COc1cc(/C=C(\C#N)C(=O)Nc2cccc(C(=O)O)c2)ccc1OCc1ccc(C)cc1`, for which the inhibition was -1.7%.

As for `Cc1[nH]c2ccccc2c1N=Nc1c(C)n(C)n(-c2ccccc2)c1=O`, the inhibition was 94.5% (active). The figure for `O=C(O)CCC(=O)Nc1ccccc1C(=O)NCCc1ccccc1` is 2.9%.

With `CCOc1ccccc1-c1cc(C(=O)N/N=C/c2ccc(O)c(OC)c2)c2ccccc2n1`, the inhibition is 64.5% (active). As to `COc1ccc(C(C#N)(CCC#N)CCC#N)cc1OC`, the inhibition was 56.1% (active).
